Whole data set: some 33,000 sequences, median “e-score” near -0.05, cut for the highest 2% near 0.38. Shown is part of a subset that was picked to be rich in the highest values.

This experiment concerns the target T1, SIX1-Q177R homeodomain (human, UniProt Q15475 108-198, Q177R).
T1 sequence: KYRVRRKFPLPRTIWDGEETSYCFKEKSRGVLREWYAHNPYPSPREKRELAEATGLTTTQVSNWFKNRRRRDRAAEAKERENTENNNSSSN
Nature of the experiment: universal protein binding microarray; Universal all-10-mer PBM (8x60K, AMADID 030236), 300 nM GST-tagged protein, Alexa Fluor 488 anti-GST; buffer, salt, pH and temperature not stated (as in Berger); high values mean tight binding. To be noted: protein: ivt; tags: N-terminal GST; dsDNA, one strand shown. In outline:
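After in vitro transcription/translation, GST-tagged homeodomains were quantified against a recombinant GST standard curve by anti-GST western blot. They were then placed in duplicate at 300 nM final concentration on universal 'all 10-mer' protein binding microarrays of 8×60K format.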
GAGGGTTA: the binding signal came out at 0.185 ± 0.00774 E-score. Under CCCTGTAC stands 0.173 ± 0.0309 E-score; under ACACTCAT, 0.388 ± 0.0116 E-score.

As to AAATGGTG, the binding signal amounted to 0.289 ± 0.00359 E-score. In the case of CACCTTCA, the binding signal worked out at 0.241 ± 0.0302 E-score. For the sequence AATCCACA, the binding signal is 0.155 ± 0.0214 E-score. With CGACTCCA, the binding signal turned out to be 0.275 ± 0.014 E-score.

As to CCCCAAAC, the binding signal came to 0.197 ± 0.0113 E-score. As to GTGATACA, the binding signal was 0.172 ± 0.0198 E-score.

For CGTGCACG, the binding signal was 0.17 ± 0.0561 E-score. For the sequence AGTGACCC, the binding signal was 0.234 ± 0.019 E-score. Consider TGTTAACA, for which the binding signal was 0.389 ± 0.043 E-score. For CAGTGTCA, the binding signal worked out at 0.4579 ± 0.00161 E-score. In the case of ACGGACAC it was 0.41 ± 0.0174 E-score; in that of CGTGTGCC, 0.168 ± 0.0218 E-score; in that of ACGAGTTA, 0.205 ± 0.00221 E-score.

Consider ACACGCGG, for which the binding signal is 0.402 ± 0.00628 E-score. Under AAGGGTCG stands 0.188 ± 0.0266 E-score; under GGTACACA, 0.322 ± 0.0315 E-score; under ACCACGTG, 0.194 ± 0.00218 E-score. Turning to ACAACACA, the binding signal is 0.232 ± 0.0598 E-score. In the case of ACCCCAGT it was 0.27 ± 0.0137 E-score; in that of GTACTCCA, 0.178 ± 0.0308 E-score; in that of CACACTGG, 0.264 ± 0.0213 E-score. As to CAAAATAC, the binding signal amounted to 0.162 ± 0.0251 E-score.

In the case of CCCCCTAC, the binding signal is 0.267 ± 0.031 E-score.

On to CTGAACCC, for which the binding signal was 0.187 ± 0.0441 E-score. On to CGAGTACC, for which the binding signal came out at 0.168 ± 0.00651 E-score. For the sequence CGTACACA, the binding signal was 0.268 ± 0.0421 E-score.

On to ACCAAACA, for which the binding signal came to 0.244 ± 0.0473 E-score. In the case of ACACCAAT it was 0.473 ± 0.00609 E-score. In the case of ACCCTATC it was 0.17 ± 0.0179 E-score; in that of ACCCACGA, 0.153 ± 0.0296 E-score; in that of CCCCGAGC, 0.198 ± 0.0241 E-score. Regarding ATTATACA, the binding signal turned out to be 0.165 ± 0.0294 E-score.

With ACCTTGTA, the binding signal turned out to be 0.203 ± 0.0145 E-score. Regarding CCTACACG, the binding signal was 0.398 ± 0.0115 E-score. Under ACACGCTG stands 0.389 ± 0.00589 E-score; under ACCCGCGA, 0.239 ± 0.0203 E-score; under ACCCCCAG, 0.23 ± 0.0356 E-score. In the case of CGGTGCCA, the binding signal was 0.19 ± 0.0233 E-score. In the case of ACCTAGAG it was 0.175 ± 0.0492 E-score; in that of ACACCTCC, 0.4719 ± 0.000629 E-score; in that of CACCCCTA, 0.283 ± 0.00661 E-score.

Take GTGTCTCA: the binding signal came out at 0.371 ± 0.00405 E-score. In the case of GTCCTACA, the binding signal came out at 0.243 ± 0.0623 E-score. In the case of CCGGGTCG it was 0.248 ± 0.0288 E-score; in that of CACGGGTC, 0.253 ± 0.0022 E-score. Turning to AAACGGTG, the binding signal stood at 0.308 ± 0.011 E-score. In the case of CTGACGCC it was 0.185 ± 0.012 E-score; in that of CCACACGC, 0.282 ± 0.0206 E-score. Under GTGCCAAC stands 0.156 ± 0.0339 E-score.

Take CACCCCCA: the binding signal turned out to be 0.368 ± 0.0341 E-score.

Regarding ACGACTCC, the binding signal worked out at 0.309 ± 0.0346 E-score. Take TACGTACA: the binding signal came out at 0.18 ± 0.0207 E-score.

On to CGGCACCG, for which the binding signal amounted to 0.239 ± 0.0344 E-score. Under CACCGAAC stands 0.335 ± 0.0128 E-score.

CACCACTA: the binding signal was determined as 0.3486 ± 0.00204 E-score. In the case of AGTATCAT it was 0.259 ± 0.0404 E-score.

Consider ACACTGTG, for which the binding signal came to 0.381 ± 0.0114 E-score. As to CAGTGTTA, the binding signal turned out to be 0.402 ± 0.00939 E-score. In the case of ACACTACA it was 0.41 ± 0.0193 E-score; in that of GACCCGAC, 0.193 ± 0.052 E-score. For the sequence GTGTGGTA, the binding signal came to 0.265 ± 0.00181 E-score. On to CCTACCCG, for which the binding signal amounted to 0.183 ± 0.0228 E-score.

For the sequence GGTGTAAA, the binding signal was found to be 0.476 ± 0.0157 E-score. Regarding CCGGATCG, the binding signal worked out at 0.199 ± 0.0134 E-score. As to ATGTCGGG, the binding signal came to 0.199 ± 0.029 E-score. Under ACTTCGTG stands 0.238 ± 0.000686 E-score; under GCTATACC, 0.169 ± 0.0037 E-score.

For the sequence CACCGTTA, the binding signal is 0.24 ± 0.0265 E-score. In the case of ACACCCAA, the binding signal stood at 0.4542 ± 0.000742 E-score.

As to GGGTTTCA, the binding signal came out at 0.15 ± 0.00187 E-score. With ACGGGGTC, the binding signal turned out to be 0.214 ± 0.0134 E-score. In the case of TCATAACA it was 0.23 ± 0.0137 E-score; in that of AAGCTACA, 0.178 ± 0.0271 E-score. Regarding GATATCCC, the binding signal stood at 0.193 ± 0.0406 E-score. In the case of ATTCGCAA it was 0.162 ± 0.0131 E-score.

For the sequence GCGAACAC, the binding signal was 0.4086 ± 0.0011 E-score. Under ATCCCGGG stands 0.209 ± 0.0458 E-score; under CGAGTGTA, 0.382 ± 0.0327 E-score; under GGGTGCTA, 0.217 ± 0.00882 E-score. Under AGGGGGAT stands 0.23 ± 0.0203 E-score; under ACCAGATA, 0.162 ± 0.0127 E-score; under ACGCACGA, 0.277 ± 0.005 E-score.

Consider ACCCAGTA, for which the binding signal is 0.175 ± 0.0267 E-score.
